Screening data deposited in PubChem by University of Kansas High Throughput Screening Laboratory.
Pf apPOL inh: Pf-apPOL DNA polymerase inhibition. Recombinant Pf-apPOL, molecular beacon fluorescence, 1.5 h. inhibition, % at 10 µM. 210,000 tested, 0.25% active. AID 1794808
mHTT-CaM PPI inh: disrupts binding of mutant huntingtin to calmodulin; P42858; AlphaScreen His-mHTT/GST-CaM binding, luminescence; inhibition, % at 15 µM; 190,000 tested, 3.6% active;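 also: 0% = both proteins with DMSO and 100% = one protein alone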
An asterisk follows results filed as active; x = not tested or not shown; ! = not active in a repeat. The sample as a whole holds a higher share of hits than the screen did. Rule as the data show it: active = inhibition above about 50%; inactive = the rest.

SMILES | Pf apPOL inh | mHTT-CaM PPI inh
COc1cc([N+](=O)[O-])cc2c1OC1(C=C2)N(C)c2ccc([N+](=O)[O-])cc2C1(C)C (stereo not given) | 1 | 13
COc1ccc(C)cc1N(CC(=O)NCc1ccccn1)S(C)(=O)=O | 1 | -4
COCCn1cc2c3c(cccc31)CN(C(=O)Nc1cc(C)ccc1C)CC2 | -3 | 33
c1ccc(CSCCSc2ncn[nH]2)cc1 | 3 | 0
COc1ccc(-c2coc3c(CN4CC5CC(C4)c4cccc(=O)n4C5)c(O)ccc3c2=O)cc1 (stereo not given) | -28 | 27
COc1ccc(OC)c(CNC(=O)c2ccc3[nH]c4c(c3c2)CN(C(C)=O)CC4)c1 | 8 | 44
O=C(Nc1c2c(nn1-c1cccc(Cl)c1)CSC2)c1cccc(Br)c1 | -4 | 3
COc1cccc(C=C2Oc3c(ccc4c3CN(Cc3ccccn3)CO4)C2=O)c1OC | -92 | 100*
c1ccc(-n2ncc3c(NCc4cccs4)ncnc32)cc1 | -2 | 1
Nc1cccc(Oc2c(F)c(F)c(Oc3cccc(N)c3)c(F)c2F)c1 | -6 | 42
c1ccc2c3c([nH]c2c1)CCCC3 | x | 37
O=C1CC(c2ccccc2F)c2c(n[nH]c2-c2ccccc2)N1 (stereo not given) | 4 | 7
C(=Nc1cc(-c2ccccc2)nn1-c1ccccc1)c1cccnc1 | 0 | 50*
O=C(Nc1ccccc1C(F)(F)F)c1ccccc1I | -5 | x
N=c1c(C(=O)NCCc2ccccc2)cc2c(=O)n3ccccc3nc2n1CCN1CCOCC1 | -9 | -4
CCOc1ccc(/C=C2\N=C(c3cc([N+](=O)[O-])cc([N+](=O)[O-])c3)OC2=O)cc1 | 0 | 56*
COc1cc(C2Nc3c(C)cccc3C3C=CCC32)cc(Br)c1OC (stereo not given) | -2 | 0
Cc1nc2c(C(=O)NCc3ccccc3)c[nH]n2c(=O)c1Cl | 73* | 46
CC(C)(C)C(O)CCNC(=O)Cc1ccc(Cl)cc1 (stereo not given) | -5 | -14
O=C(CSc1nccn1-c1cccc(Cl)c1)Nc1ccccc1F | 4 | 32
CCCn1cc2c3c(cccc31)CN(C(=O)c1ccc(OC)cc1)CC2 | -3 | 78*
COC(=O)C1CN(Cc2ccccc2)CCS(=O)(=O)N1Cc1ccccc1 (stereo not given) | 2 | -6
CN(Cc1ccccc1)S(=O)(=O)c1ccc(C(=O)Nc2nc(-c3ccccn3)cs2)cc1 | -3 | 50
Clc1ccc2c(c1)Nc1ccccc1S2 | x | 40
COc1ccccc1CNS(=O)(=O)c1ccc(F)c(C(=O)Nc2ccc(F)c(F)c2)c1 | 1 | -1
SMILES | Pf apPOL inh | mHTT-CaM PPI inh
Cc1c(Cl)cccc1NC(=O)C1CCCN(C(=O)c2ccccc2F)C1 (stereo not given) | -41 | 34
COc1ccc(CNS(=O)(=O)c2cc(C(=O)Nc3ccc(C)c(F)c3)ccc2F)cc1 | -2 | 17
Cc1c(Cl)cccc1N(CC(=O)Nc1ccc(F)c(Cl)c1)S(C)(=O)=O | -7 | 99*
CCN(CC)c1ccc(/C=C2/C(=O)N(c3ccc(C)cc3)N=C2C)cc1 | -1 | 29
COc1ccc(N=Cc2ccc(O)c3c2OC(N)=C(C#N)C3c2cccc([N+](=O)[O-])c2)cc1 (stereo not given) | -6 | 99*
COc1ccc(/C=C/C(=O)Nc2c3c(nn2-c2ccc([N+](=O)[O-])cc2)CSC3)cc1OC | -6 | 45
CCOc1ccccc1Nc1nc(-c2cc3cc(OC)ccc3oc2=O)cs1 | -4 | -25
Cc1ccc(CN(Cc2cccnc2)C(=O)Nc2ccc(Cl)c(Cl)c2)cc1 | -15 | 81*
Oc1ccc(C2Oc3ccccc3C3CC(c4cccs4)=NN32)c(O)c1 (stereo not given) | 9 | 64*
Cc1oc2cc3oc(=O)c4ccccc4c3cc2c1-c1ccccc1 | 4 | -11
CCOc1ccc(CC(=O)N2CCCn3nc(-c4ccc(C)cc4)cc3C2)cc1 | -7 | -3
O=C(Nc1c2c(nn1-c1ccc(Oc3ccccc3)cc1)CSC2)c1ccco1 | -9 | 96*
COc1cccc(/C=C2\C(=O)Nc3ccc(Br)cc32)c1OC | 4 | 89*
CCN1CCN(c2ncc3c(n2)CCN(Cc2cc(F)cc(F)c2)C3)CC1 | -2 | 23
COc1ccc(CCCC(=O)O)cc1C | 63* | 2
CCOC(=O)N1CCC(NC(=O)CC2CCN(c3ccnc(OC)n3)CC2)CC1 | -5 | 0
N#C/C(=C\c1ccc(O)cc1O)c1nc2ccccc2[nH]1 | 0 | 72*
O=C(CN1C(=O)C(c2ccccc2)=NC12CCCCCC2)Nc1ccc(F)cc1 | -4 | -5
Cc1cccc(-n2nc3c(c2NC(=O)c2ccco2)CSC3)c1 | 2 | 72*
CCOc1ccc(N(C(C)C(=O)N2CCc3ccccc3C2)S(C)(=O)=O)cc1 (stereo not given) | -10 | -2
CCOc1ccccc1CNC(=O)C1CCN(c2nccnc2Oc2cccc(C)c2)CC1 | -4 | -4
Nc1ccc(N2S(=O)(=O)c3ccccc3S2(=O)=O)cc1 | -1 | 1
Cc1ccc2nc(NC(=O)C3CC(=O)N(CCc4c[nH]c5ccc(F)cc45)C3)sc2c1 (stereo not given) | -1 | 91*
Cc1ccc(C2CC(c3cccs3)n3nnnc3N2)cc1C (stereo not given) | 0 | 0
Cc1cc(C)nc(Nc2ncc(O)n2-c2ccc(Cl)cc2)n1 | 52* | 2
SMILES | Pf apPOL inh | mHTT-CaM PPI inh
COc1ccc(C(C[N+](=O)[O-])c2c(O)cc(C)oc2=O)cc1 (stereo not given) | 1 | 6
CSc1cccc(C(=O)N(CCn2cccn2)c2nc3c(Cl)cccc3s2)c1 | -5 | 100*
CC1=C(C(=O)Nc2ccccn2)C(c2ccc(N(C)C)cc2)n2ncnc2N1 (stereo not given) | -3 | 4
CCOCCCN(Cc1ccco1)C(=O)c1noc2c1CCCCC2 | -3 | 24
O=C(Nc1cccnc1)c1ccc([N+](=O)[O-])o1 | 6 | -4
O=C(NCC(c1cccs1)S(=O)(=O)c1ccccc1)Oc1ccccc1 (stereo not given) | 2 | 2
COc1ccc(NC(=O)CN(C)S(=O)(=O)c2ccc3[nH]c4c(c3c2)CCCC4)cc1 | -3 | 56*
Cc1ccc2oc(C(=O)N3CCN(c4cccc(C(F)(F)F)c4)CC3)cc2n1 | -10 | 72*
CC(NC(=O)c1ccc2c(c1)nc1n2CCCCC1)c1ccc2c(c1)OCCO2 (stereo not given) | -3 | 15
Cc1c(C)n(CC(O)CN2CCN(Cc3ccccc3)CC2)c2ccccc12 (stereo not given) | 7 | 21
CCOCCCNC(=O)N1CC(CC)Oc2ccc(C)cc21 (stereo not given) | -6 | -1
Cc1ccc(O)c(C2NC(=O)c3c(sc(C)c3C)N2)c1 (stereo not given) | -6 | 72*
COc1cc(C2CC(=O)Oc3cc(O)ccc32)cc(OC)c1OC (stereo not given) | -5 | 3
Cn1nc(C(=O)NCc2ccc(Cl)cc2)c2c1CCN(C(=O)c1ccco1)C2 | 5 | 5
COc1ccc(CCS(=O)(=O)Nc2ccc(CC(=O)NCc3cccs3)cc2)cc1 | 10 | -14
CC(C)C1C(=O)N(Cc2cn(Cc3ccco3)nn2)CCS(=O)(=O)N1Cc1ccc(-c2ccncc2)cc1 (stereo not given) | 0 | 23
O=C1NN(c2ccccc2)C(=O)/C1=C/c1cccc(Br)c1 | -3 | 54*
O=C(c1ccccc1)N1CCC(CCNS(=O)(=O)c2ccccc2)CC1 | 1 | 50*
